Screening data deposited in PubChem by National Center for Advancing Translational Sciences (NCATS).
FLuc counter = qHTS profiling assay for firefly luciferase inhibitor/activator using purifed enzyme and Km concentrations of substrates (counterscreen for miR-21 project). Luciferin 4-monooxygenase (Photinus pyralis), P08659. purified FLuc, Km substrates, luminescence inhibition. Potency, µM (series often up to 57.5 µM), usual class: inhibitors. 360,000 tested, 6.9% active. AID 588342, 2011; further: nearly all actives have a fitted effect of over 55% in size
Target sequence (P08659 whole entry, looked up): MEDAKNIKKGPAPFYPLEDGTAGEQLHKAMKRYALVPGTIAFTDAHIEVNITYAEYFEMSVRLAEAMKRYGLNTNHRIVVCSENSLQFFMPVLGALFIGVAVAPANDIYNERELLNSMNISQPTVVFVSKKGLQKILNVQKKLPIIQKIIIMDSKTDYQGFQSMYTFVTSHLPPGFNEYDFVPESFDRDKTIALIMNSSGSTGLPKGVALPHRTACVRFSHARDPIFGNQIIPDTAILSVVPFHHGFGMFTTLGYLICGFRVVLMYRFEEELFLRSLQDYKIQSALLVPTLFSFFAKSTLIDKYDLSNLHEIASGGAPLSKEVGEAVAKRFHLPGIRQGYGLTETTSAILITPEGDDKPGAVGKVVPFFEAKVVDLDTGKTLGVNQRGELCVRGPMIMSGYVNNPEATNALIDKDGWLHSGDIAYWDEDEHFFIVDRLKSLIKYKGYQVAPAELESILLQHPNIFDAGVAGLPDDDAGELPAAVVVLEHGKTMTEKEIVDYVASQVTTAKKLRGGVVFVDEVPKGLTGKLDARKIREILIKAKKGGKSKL
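Purified P. pyralis luciferase (10nM final) with 10uM D-luciferin and 10uM ATP (Km levels) in 50mM Tris acetate pH 7.5, 10mM Mg acetate, 0.01% Tween-20, 0.05% BSA; qHTS 6-point titration, ~60 µM downward; luminescence read.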
NPC1 promoter act = qHTS Assay for NPC1 Promoter Activators; Huh7 NPC1 promoter luciferase reporter, 24 h; Potency, µM (series often up to 9.22 µM), actives largely listed as activators; 320,000 tested, 2.4% active; further: nearly all actives have a fitted effect of over 60% in size
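Luciferase expression driven by the NPC1 promoter was measured in stably transfected Huh7 cells after a 24 h compound incubation, using a luciferase reagent and a luminescence read.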
Rab9 prom act = qHTS Assay for Rab9 Promoter Activators | Huh7 Rab9 promoter-luciferase reporter, luminescence, 24 h | Potency, µM (highest dose often 9.22 µM), usual class: activators | 320,000 tested, 2.8% active | AID 485297, 2010; further: nearly all actives have a fitted effect of over 60% in size
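Huh7 cells stably carrying Rab9 promoter–luciferase reporter, plated 1500 cells/well, compound added after 2 h and incubated 24 h at 37 °C; luciferase luminescence then read after 10 min with detection reagent.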
ELG1 DNA repair = qHTS screen for small molecules that inhibit ELG1-dependent DNA repair in human embryonic kidney (HEK293T) cells expressing luciferase-tagged ELG1; HEK293T ELG1-luciferase reporter, luminescence, 16 h; DNA damage induced by 5-fluorouridine; Potency, µM (doses to about 46.1 µM), actives largely listed as inhibitors; 330,000 tested, 2.3% active; AID 504467, 2011; further: nearly all actives have a fitted effect of over 55% in size
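HEK293T cells expressing luciferase-tagged ELG1 (2,000/well) received 5-Fluorouridine plus compound or DMSO for 16 hr at 37 °C. Luciferase was read by ONE-Glo luminescence after 30 min at room temperature.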
SMN2 splice up = qHTS Assay for Enhancers of SMN2 Splice Variant Expression; 210,000 tested, 2.8% active; HEK293 SMN2-luciferase splicing reporter, luminescence, 30-36 h; Potency, µM (titrated, usually from 46.1 µM), most hits filed as activators; further: nearly all actives have a fitted effect of over 55% in size
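HEK293 cells carry an SMN2 […]–luciferase reporter in which exon 7 inclusion puts luciferase in frame. Cells were plated 10-12 h before compound addition, then incubated 30-36 h at 37C. ONE-Glo luminescence was read; sodium butyrate at 4.5 mM final served as control.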
ELG1 genotox = qHTS screen for small molecules that induce genotoxicity in human embryonic kidney (HEK293T) cells expressing luciferase-tagged ELG1; HEK293T ELG1-luciferase reporter, luminescence, 16 h; Potency, µM (highest dose often 46 µM), actives largely listed as activators; 330,000 tested, 1.3% active; AID 504466, 2011; further: nearly all actives have a fitted effect of over 60% in size
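HEK293T cells expressing luciferase-tagged ELG1 were exposed to compound or DMSO vehicle for 16 hr at 37 °C and 5% CO2. Luciferase activity was then measured with ONE-Glo after 30 min at room temperature.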
A number is an active result; – = inactive; ? = inconclusive; · = not tested or not shown; [ ] = another dose, or the depositor's remark. The list is not random: actives were taken first. Their share in the collection is about 9.2%. The call rests on the fitted dose curve; in most records, active means well fitted curve in the direction sought with a large enough effect; inconclusive means small, poorly fitted or top-dose-only effect, or another doubt; inactive means no such curve, though single readings can be large; an effect the other way counts as inactive or inconclusive.

SMILES	FLuc counter	NPC1 promoter act	Rab9 prom act	ELG1 DNA repair	SMN2 splice up	ELG1 genotox
O=S(=O)(Nc1cccc(-c2ccc(N3CCCCCC3)nn2)c1)c1ccc(C(F)(F)F)cc1	9.5µM	–	?	?	·	?
COc1cccc(/C=C/C(=O)OCC(=O)c2ccc3c(c2)NC(=O)CO3)c1OC	–	–	–	?	–	–
CN(C)c1oc(/C=C/c2ccccc2)nc1C#N	16.9µM	?	?	?	12.6µM	?
COc1ccc(-c2noc(CCC(=O)Nc3cc(OC)ccc3OC)n2)cc1	?	–	–	?	–	–
CCOC(=O)CSc1ncnc2c1nnn2-c1ccc(F)cc1	15µM	–	–	?	–	–
Cn1nccc1C(=O)NC(=S)Nc1sc2c(c1C#N)CCCCC2	3.79µM	?	?	?	–	–
COc1ccc(-c2nc(NC(=O)c3cc(C(C)(C)C)nn3C)sc2C)cc1	–	–	–	8.2µM	–	–
Cc1nn(-c2ccccc2Cl)c(Cl)c1/C=N/Nc1nc2ccccc2s1	0.169µM	–	–	?	–	–
CCCCNS(=O)(=O)c1ccc2nc(SCC(=O)c3ccccc3OC)[nH]c2c1	–	–	–	20.6µM	–	–
Cc1ccc(-n2ncc(Cl)c2C(=O)NCc2ccccc2)cc1	10.7µM	?	?	?	·	?
CC(C)Cc1nc2c(nnn2Cc2ccccc2F)c(=O)[nH]1	–	–	–	–	·	–
COc1ccc(NC(=O)Cc2nnc(SCC(=O)c3ccc(F)cc3)n2C)cc1	–	–	–	–	·	–
CCOC(=O)CSc1nc(N)c(C(=O)Nc2ccc(N(C)C)cc2)s1	8.49µM	–	–	–	–	–
Oc1ccc(N=Nc2ccc3c(c2)OCCO3)c(O)c1	1.2µM	1.3µM	1.1µM	?	·	?
CCOC(=O)C(C)/C(C)=N/NC(N)=S (stereo not given)	–	–	–	–	–	–
CCn1c(C(=O)NCc2ccccc2Cl)cc2sc(Cl)cc21	?	·	·	·	–	·
C=CCS/C(N)=N\N=C\c1c(O)ccc2ccccc12	4.8µM	–	2.8µM	?	·	?
CC(=O)NC(=S)Nc1sc2c(c1C#N)CCCCC2	1.51µM	2.51µM	1.41µM	?	·	2.06µM
CCOc1cc(/C=C2\C(=O)NN(c3ccccc3)C2=O)cc([N+](=O)[O-])c1O	17µM	–	–	–	–	–
CCOC(=O)c1cc(CC)sc1NC(=O)c1cc(OCC)c(OCC)c(OCC)c1	–	–	–	–	–	–
COc1ccc(NC(=O)CSc2nc3ccccc3n2CC(=O)N2CCCC(C)C2)cc1 (stereo not given)	–	·	·	·	·	·
CS(=O)(=O)c1nsc2nc(=O)c(/C=C3\C=Nc4ccccc43)c(N)n12	15.1µM	–	–	–	–	–
Cc1cc(C)cc(NC(=O)COC(=O)CCCNC(=O)c2ccc(Cl)cc2)c1	12µM	–	–	–	–	–
Cc1ccc([N+](=O)[O-])cc1N(CC(=O)Nc1ccc(S(=O)(=O)Nc2cccc(C(F)(F)F)c2)cc1)S(C)(=O)=O	–	–	–	–	–	–
CC1=NC(=O)C(N=Nc2ccccc2)N1c1ccccc1 (stereo not given)	?	–	3.5µM	?	16µM	?
SMILES	FLuc counter	NPC1 promoter act	Rab9 prom act	ELG1 DNA repair	SMN2 splice up	ELG1 genotox
CC1CCN(CCNC(=O)c2ccc(Cn3c(SCc4ccccc4)nc4cccnc43)cc2)CC1	12µM	·	·	·	–	·
CC1(C)OC(=O)C(=CNc2ccccc2)C(=O)O1	?	–	–	–	–	–
COC(=O)c1ccc(OC)c(CN2CCCN(Cc3ccc(F)cc3)S2(=O)=O)c1	–	–	–	13µM	·	–
CCC(=O)N1CCC2(CC1)Oc1ccc(Cl)cc1C(=O)C21CC(c2ccc(Cl)cc2)=NO1 (stereo not given)	–	–	–	10µM	·	–
CC(C)c1cc(C(F)(F)F)n2nc(C(=O)Nc3ccc4c(c3)OCO4)cc2n1	12µM	–	?	?	–	?
COc1cc2c(cc1NC(=O)c1ccco1)CCCC2	21µM	–	?	?	–	–
COc1ccccc1/C=C1/C(=O)N(c2ccccc2)N=C1C	26.9µM	–	–	–	·	–
Cc1ccc(NC(=O)c2nnn(CC(=O)Nc3ccc4c(c3)OCO4)c2N)cc1C	5.36µM	–	–	?	·	–
O=C(COC(=O)CNC(=O)c1ccccc1F)NC12CC3CC(CC(C3)C1)C2	·	–	–	–	·	–
Cc1ccc(NC(=O)CCC(=O)NNC(=O)c2ccccc2Cl)c(C)c1	–	–	–	–	–	–
Cc1ccccc1-c1noc(-c2cc3ccccc3oc2=O)n1	1.9µM	·	·	·	·	·
CCC1(C)SC(N)=NN1C(C)=O (stereo not given)	–	–	–	–	·	–
COc1ccc(Cl)cc1NC(=O)CN(C)C(C)C(=O)NC(=O)NC1CCCCC1 (stereo not given)	–	–	–	?	·	–
CC(=O)N1CCOc2ccc(S(=O)(=O)N3CC(C)CC(C)C3)cc21 (stereo not given)	–	–	–	–	·	–[9.26 µM]
COc1ccc(-c2nn(-c3ccccc3)cc2C(=O)Nc2cccc(C(=O)O)c2)cc1[N+](=O)[O-]	?	–	–	–	·	–
CCn1c(CSc2nc(C)cc(C)n2)nnc1SCC(=O)Nc1nc(-c2ccccc2)cs1	–[2.3 µM]	–	–	–	–	–
NC(=O)C1CCN(c2nc(-c3ccc4occc(=O)c4c3)cs2)CC1	?	?	2.5µM	–	·	–
COc1cc(-c2nnc(SCC(=O)N(Cc3ccccc3)C(C)(C)C)o2)cc(OC)c1OC	–	–	–	21µM	–	–
Cc1ccc(-c2csc(Cc3nc(-c4cc5ccccc5oc4=O)cs3)n2)cc1	–	–	–	–	–	–
CCOC(=O)c1ccc(OS(=O)(=O)c2ccccc2)c(OC)c1	7.6µM	2.8µM	2.8µM	?	11µM	?
O=C(COC(=O)c1ccc(O)cc1)Nc1cc(C(F)(F)F)ccc1Cl	–	–	–	–	–	–
CCN(CC)C(=O)c1c(NC(=O)c2cccc(C)c2)sc2c1CCC(C)C2 (stereo not given)	17µM	·	·	·	–	·
O=C(Cn1cc(F)c(=O)[nH]c1=O)NCCO	–	–	–	–	–	–
CC(=O)c1cccc(NC(=O)c2cc(S(=O)(=O)N3CCOCC3)cs2)c1	–	–	–	–	·	–
CCOc1ccc(Cc2nccc3cc(OCC)c(OCC)cc23)cc1OCC	·	·	·	·	–	·
O=C(c1ccco1)N1CCN(c2ncnc3c(-c4ccccc4)nsc23)CC1	11µM	3.2µM	2.8µM	?	–	–
O=C(Cn1ncc(Cl)c(Cl)c1=O)NCC1CCCCC1	?	–	–	18µM	–	–
CCc1ccccc1N1CC(c2nc3ccccc3n2CCCCOc2ccccc2OC)CC1=O (stereo not given)	–	·	·	·	–	·
Cc1ccc(S(=O)(=O)N(C)C)cc1NC(=O)COC(=O)/C=C/c1cnc2ccccc2n1	16.9µM	–	–	–	–	–
CCc1cc(CNC(=O)c2ccc3nc(Cc4ccc(OC)c(OC)c4)oc3c2)on1	–	–	–	?	·	–
